The text below walks through data of PubChem BioAssay (NCI).

Compounds without any hit were thinned out: in the full panel of roughly 83,000, 20% have a hit.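 In brief: 96-well plates, 48 h treatment, single concentration, percent growth endpoint.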 Unmarked numbers belong to inactive results. Activity calls are given as the source filed them. How the source made its calls: active means growth percent below 10; inactive means the rest.

For one assay, the system named is UACC-62 melanoma. Briefly: NCI-60 one-dose screen, 48 h (100 = growth as untreated, 0 = no growth, -100 = all killed). The conditions noted are these: 10 µM unless noted.
As to `COc1cnc2c(c1)C(=O)c1c-2n(CCCNC2=NCCS2)c(=O)c2cc(F)ccc12`, the growth was 17.4%.

With `Cc1onc(-c2ccccc2Cl)c1C(=O)N[C@@H]1C(=O)N2[C@@H]1SC(C)(C)[C@@H]2C(=O)O`, the growth is 99.5%.

In the case of `C[C@H]1O[C@@H](O[C@H]2[C@@H](O)C[C@H](O[C@H]3[C@@H](O)C[C@H](O[C@H]4CC[C@]5(C)C6C[C@@H](O)[C@]7(C)[C@@H](C8=CC(=O)OC8)CC[C@]7(O)C6CC[C@@H]5C4)O[C@@H]3C)O[C@@H]2C)C[C@H](O)[C@@H]1O` (stereo partly specified), the growth was -98.8% (active).

Take `CC1CN(/N=C/c2ccc([N+](=O)[O-])o2)C(=N)O1` (stereo unspecified): the growth is 92.7%.

Consider `O=C1NCCc2c1noc2-c1ccccc1`, for which the growth is 104%.

For `CC(=O)c1ccccc1NC(=O)C(C)(c1ccccc1)c1ccccc1`, the growth was 70.9%.

`Cc1n(Cc2ccc3ccccc3c2)c2ccccc2[n+]1Cc1ccc2ccccc2c1`: the growth was -57.9% (active).

In the next assay the test system is LOX IMVI melanoma. The assay is described as above. The following applies: 10 µM unless noted.
Consider `COc1ccc2c(c1)C(=Nc1cc(OC)c(OC)c(OC)c1)C(=O)N2`, for which the growth is 81.6%.

As to `COc1cnc2c(c1)C(=O)c1c-2n(CCCn2ccnc2)c(=O)c2cc(F)ccc12`, the growth was -68.9% (active).

`C[C@]12CCC(=O)C=C1CCC1C2[C@@H](O)C[C@@]2(C)C1CC[C@]2(O)C(=O)COC(=O)CCC(=O)O` (stereo partly specified): the growth is 98.5%.

As for `C[C@@H]1[C@H]2[C@H](C=C3[C@@H]4CC[C@H]5Cc6nc7c(nc6C[C@]5(C)[C@H]4C[C@@H](O)[C@@]32C)C[C@@H]2CC[C@H]3C4=C[C@@H]5O[C@@]6(CC[C@](C)(CO)O6)[C@@H](C)[C@@]5(O)[C@@]4(C)[C@H](O)C[C@@H]3[C@@]2(C)C7)O[C@]12CCC(C)(C)O2`, the growth is 3.2% (active).

For the compound `CCOC(=O)/C=C1/SC(=Nc2ccc(C#N)cc2)N(Cc2ccco2)C1=O`, the growth is -73.2% (active).

In the case of `C[C@H](C(=O)N[C@@H](Cc1ccc(-c2ccccc2)cc1)C(=O)NC1CC(C)(C)NC(C)(C)C1)c1ccc(-c2ccccc2)c(F)c1`, the growth was -85.3% (active).

On to `Nc1ccccc1C#Cc1ccccc1C#Cc1ccc(OCCCCCCOc2ccc(C#Cc3ccccc3C#Cc3ccccc3N)cc2)cc1`, for which the growth was 103%.

Consider `CCSc1nc(-c2ccco2)n2nc(-c3ccco3)cc2n1`, for which the growth is 88.3%.

Regarding `CN(C)c1ccc(-c2nc3ncc(Br)cc3o2)cc1`, the growth was 98.4%.

On to `CN1CCN(c2nc3scc(-c4ccccc4)c3c(=O)[nH]2)CC1`, for which the growth was 95.9%.

As to `CC(=O)OC1Oc2cc(C)c(C)cc2-c2oc(=O)c(-c3ccccc3)cc21` (stereo unspecified), the growth is 41.9%.

With `N#CC(C#N)C(C#N)C#N`, the growth was 104%.

On to `CCOC(=O)c1sc(NC(=O)COc2cccc(/C=C3\CCc4cc(OC)ccc4C3=O)c2)nc1C`, for which the growth was 48.8%.

Consider `COc1cnc2c(c1)C(=O)c1c-2n(CCCN2CCOCC2)c(=O)c2cc(F)ccc12`, for which the growth is -50.3% (active).

`CCN1CC2=C(Nc3nc(SC)[nH]c(=O)c3C2c2cc(OC)c(OC)c(OC)c2)/C(=C/c2cc(OC)c(OC)c(OC)c2)C1` (stereo unspecified): the growth is 91.1%.

As to `CCOC(=O)CCC(=O)O[C@H]1[C@H](O[C@@H]2[C@@H](C)[C@H](O[C@H]3C[C@@](C)(OC)[C@@H](O)[C@H](C)O3)[C@@H](C)C(=O)O[C@H](CC)[C@@](C)(O)[C@H](O)[C@@H](C)C(=O)[C@H](C)C[C@@]2(C)O)O[C@H](C)C[C@@H]1N(C)C`, the growth is 102%.

For `CNCCCn1c2c(c3ccc(F)cc3c1=O)C(=O)c1cc(OC)cnc1-2`, the growth was -70.7% (active).

As for `NC(=NCCCCCCN=C(N)/N=C(\N)Nc1ccc(Cl)cc1)/N=C(\N)Nc1ccc(Cl)cc1`, the growth was 23.4%.

With `O=C1CSC(c2ccccc2Cl)N1c1nnc(Cn2nnc3ccccc32)o1` (stereo unspecified), the growth was 85.9%.

As for `O=C(O)CCC(=O)OC[C@@H](NC(=O)C(Cl)Cl)[C@H](O)c1ccc([N+](=O)[O-])cc1`, the growth was 96.7%.

Turning to `COc1ccc(-c2cc(-c3nnc(SCC(=O)Nc4ccc(C(C)=O)cc4)n3-c3ccccc3)c3ccccc3n2)cc1OC`, the growth is 98.1%.

`C[C@H](C(=O)N[C@@H](Cc1ccc(-c2ccccc2)cc1)C(=O)NC1CC(C)(C)N(C)C(C)(C)C1)c1ccc(-c2ccccc2)c(F)c1`: the growth was -83.8% (active).

For `O=C(O)C1C(c2ccccc2)c2ccccc2C(O)C1CO` (stereo unspecified), the growth was 103%.

`CSc1nc(Nc2ccc(S(=O)(=O)Nc3ccon3)cc2)c(C#N)c(-c2ccc(Cl)cc2)n1`: the growth was 62.3%.

Regarding `Cc1cc(C)c(C(=O)c2cccs2)c(C)c1`, the growth is 102%.

As to `COC(=O)C1(NC(=O)CNC(=O)OCc2ccccc2)CCCC1`, the growth is 97.3%.

For `Cc1cc(C)nc(NS(=O)(=O)c2ccc(Nc3nc4nc(SCc5ccccc5)nc(-c5ccc(O)cc5)c4c(=O)[nH]3)cc2)n1`, the growth was 101%.

With `Nc1ccc(N=Nc2ccccc2)cc1[N+](=O)[O-]`, the growth is 77.9%.

As for `NS(=O)(=O)c1cc2c(cc1Cl)NC=NS2(=O)=O`, the growth is 99.6%.

As to `CCOC(=O)C1=CCC(n2cc(C)c(=O)[nH]c2=O)O1` (stereo unspecified), the growth was 98.6%.

Turning to `C[C@@H]1C[C@@H]([C@@H](CC2CC(=O)NC(=O)C2)OC(=O)CC(=O)c2ccccc2)C(=O)[C@@H](C)C1`, the growth was 11.3%.

Take `OCc1n(Cc2ccc3ccccc3c2)cc[n+]1Cc1ccc2ccccc2c1`: the growth is 45.4%.

Turning to `COc1cnc2c(c1)C(=O)c1c-2n(CCCNC2=NCCS2)c(=O)c2cc(F)ccc12`, the growth is -73.8% (active).

Take `Cc1onc(-c2ccccc2Cl)c1C(=O)N[C@@H]1C(=O)N2[C@@H]1SC(C)(C)[C@@H]2C(=O)O`: the growth was 99.9%.

With `C[C@H]1O[C@@H](O[C@H]2[C@@H](O)C[C@H](O[C@H]3[C@@H](O)C[C@H](O[C@H]4CC[C@]5(C)C6C[C@@H](O)[C@]7(C)[C@@H](C8=CC(=O)OC8)CC[C@]7(O)C6CC[C@@H]5C4)O[C@@H]3C)O[C@@H]2C)C[C@H](O)[C@@H]1O` (stereo partly specified), the growth is -98.1% (active).

Take `CC1CN(/N=C/c2ccc([N+](=O)[O-])o2)C(=N)O1` (stereo unspecified): the growth is 95.4%.

`O=C1NCCc2c1noc2-c1ccccc1`: the growth is 98.7%.

`CC(=O)c1ccccc1NC(=O)C(C)(c1ccccc1)c1ccccc1`: the growth is 81.8%.

Take `Cc1n(Cc2ccc3ccccc3c2)c2ccccc2[n+]1Cc1ccc2ccccc2c1`: the growth is -89% (active).
